A short description of test [1]: antimalarial activity against Dd2 strain (AID 2302;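 active = growth inhibition above 50% at the single 2 µM test dose, taken to imply half-maximal potency below 2 µM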;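 also: 0% = DMSO untreated growth and 100% = chloroquine plus artemisinin killed control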). To be noted: P. falciparum Dd2 in RBCs, LDH growth readout, 72 h; at 2 µM; active compounds read high.
Test [2] can be described thus: human hepatoma cell viability loss – ATP luminescence, cytotoxicity control for P. falciparum antimalarial project, primary screen (AID 2303;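 active = inhibition above 50%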;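 also: 0% = DMSO wells and 100% = digitonin-killed cells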). To be noted: HepG2 viability, 24-48 h, at 10 µM, active compounds read high.
Test [3] concerns the target L-lactate dehydrogenase (Plasmodium falciparum (isolate CDC / Honduras)) (UniProt Q27743). Briefly: PfLDH activity inhibition – cell lysate, 3D7 strain, counter-screen for P. falciparum growth inhibition project (AID 2304).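 Also: 0% = vehicle and 100% = reference inhibitor.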 To be noted: P. falciparum 3D7 crude extract, LDH APAD/NBT absorbance; at 2 µM; active compounds read high. (In general: Counterscreens check selectivity or assay interference.)

A short description of test [4]: inhibition of 3D7 malaria parasite growth – strain 3D7 (AID 2306).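 Also: 0% = DMSO wells and 100% = chloroquine plus artemisinin control wells.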 To be noted: P. falciparum 3D7 erythrocytic growth, LDH absorbance, 72 h; at 2 µM; active compounds read high.
The target in test [5] is Calcium-dependent protein kinase 1 (Plasmodium falciparum (isolate 3D7)) (UniProt P62344). Briefly: PfCDPK1 kinase inhibitors, biochemical, TCAMS library (AID 1159585; cut-off not given, nearly all actives have IC50 up to about 0.98 µM;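 also: inhibitors leave more ATP so luminescence rises with inhibition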). To be noted: recombinant PfCDPK1, Kinase-Glo ATP depletion luminescence. Background: Kinase-Glo reads ATP consumption through a luciferase reaction.
Sequence of Calcium-dependent protein kinase 1 (Plasmodium falciparum (isolate 3D7)) (P62344 whole entry, looked up): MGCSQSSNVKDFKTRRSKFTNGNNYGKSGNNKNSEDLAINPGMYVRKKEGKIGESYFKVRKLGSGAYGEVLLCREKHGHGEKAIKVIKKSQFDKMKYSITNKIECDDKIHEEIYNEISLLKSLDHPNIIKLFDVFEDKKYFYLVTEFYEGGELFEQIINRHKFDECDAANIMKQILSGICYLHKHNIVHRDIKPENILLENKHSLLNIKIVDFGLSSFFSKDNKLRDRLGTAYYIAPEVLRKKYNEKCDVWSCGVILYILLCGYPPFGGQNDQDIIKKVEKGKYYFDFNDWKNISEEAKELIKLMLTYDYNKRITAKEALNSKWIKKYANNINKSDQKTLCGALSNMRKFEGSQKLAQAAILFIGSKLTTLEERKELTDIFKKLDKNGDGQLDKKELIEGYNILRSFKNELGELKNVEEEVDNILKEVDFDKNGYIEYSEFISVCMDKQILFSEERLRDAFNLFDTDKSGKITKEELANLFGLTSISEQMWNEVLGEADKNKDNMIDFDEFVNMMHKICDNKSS
Test [6] has as its target Plasmodium falciparum protein kinase 6 (PK6, PF3D7_1337100) (UniProt Q8IDW1). As to the kind of experiment: PfPK6 kinase inhibitors, biochemical, TCAMS library (AID 1159586). To be noted: recombinant PfPK6, Kinase-Glo ATP depletion luminescence.
Test [7] concerns the target Protein kinase 7 (PK7), Plasmodium falciparum 3D7 (PF3D7_0213400) (UniProt Q7YTF7). As to the kind of experiment: inhibition of Plasmodium PK7 catalytic activity – biochemical, TCAMS antimalarial set, Kinase-Glo luminescence (AID 1159587). To be noted: recombinant PfPK7, Kinase-Glo ATP depletion luminescence.
Test [8] has as its target Calcium-dependent protein kinase 4 (Plasmodium falciparum (isolate 3D7)) (UniProt Q8IBS5). Briefly: PfCDPK4 kinase inhibitors, biochemical, TCAMS library (AID 1159588; cut-off not given, nearly all actives have IC50 up to about 0.91 µM). To be noted: recombinant PfCDPK4, Kinase-Glo ATP depletion luminescence.

A number with no mark means an inactive call. For some assays here: Results with a measured potency or affinity are listed apart. The source made the active and inactive calls. Unless noted, no rule for the calls is given here.

Sequence of Plasmodium falciparum protein kinase 6 (PK6, PF3D7_1337100) (Q8IDW1 1-305): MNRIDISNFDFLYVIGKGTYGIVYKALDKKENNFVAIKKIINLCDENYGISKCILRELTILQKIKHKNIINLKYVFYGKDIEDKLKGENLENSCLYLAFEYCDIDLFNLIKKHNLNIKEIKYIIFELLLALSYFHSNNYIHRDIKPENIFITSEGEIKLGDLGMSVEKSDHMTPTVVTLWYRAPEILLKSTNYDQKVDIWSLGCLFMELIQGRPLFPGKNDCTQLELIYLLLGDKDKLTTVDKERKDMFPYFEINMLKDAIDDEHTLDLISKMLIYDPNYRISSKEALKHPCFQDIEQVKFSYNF
Sequence of Calcium-dependent protein kinase 4 (Plasmodium falciparum (isolate 3D7)) (Q8IBS5 whole entry, looked up): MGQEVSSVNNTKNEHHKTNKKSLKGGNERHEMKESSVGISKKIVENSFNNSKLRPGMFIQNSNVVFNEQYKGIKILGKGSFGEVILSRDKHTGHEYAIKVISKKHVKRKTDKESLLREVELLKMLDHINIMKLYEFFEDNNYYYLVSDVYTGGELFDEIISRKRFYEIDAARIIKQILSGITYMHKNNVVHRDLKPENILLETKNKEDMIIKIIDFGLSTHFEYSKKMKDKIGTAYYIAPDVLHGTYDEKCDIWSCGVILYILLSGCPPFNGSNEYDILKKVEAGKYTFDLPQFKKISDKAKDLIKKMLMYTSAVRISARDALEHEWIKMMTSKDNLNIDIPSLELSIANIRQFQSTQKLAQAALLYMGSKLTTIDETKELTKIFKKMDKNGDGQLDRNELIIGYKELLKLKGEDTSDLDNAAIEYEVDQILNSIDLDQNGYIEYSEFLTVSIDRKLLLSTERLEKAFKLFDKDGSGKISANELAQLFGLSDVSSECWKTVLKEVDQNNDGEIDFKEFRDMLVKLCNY
Sequence of Protein kinase 7 (PK7), Plasmodium falciparum 3D7 (PF3D7_0213400) (Q7YTF7 1-343): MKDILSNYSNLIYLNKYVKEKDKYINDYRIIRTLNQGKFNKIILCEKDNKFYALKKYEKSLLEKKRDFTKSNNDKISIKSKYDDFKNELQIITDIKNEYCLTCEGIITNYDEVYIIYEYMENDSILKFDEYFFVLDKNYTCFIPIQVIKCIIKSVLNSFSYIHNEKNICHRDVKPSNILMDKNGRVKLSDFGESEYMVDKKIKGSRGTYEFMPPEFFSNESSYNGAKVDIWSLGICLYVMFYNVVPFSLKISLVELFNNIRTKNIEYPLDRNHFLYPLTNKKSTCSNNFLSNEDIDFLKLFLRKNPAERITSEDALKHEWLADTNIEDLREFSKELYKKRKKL
Sequence of L-lactate dehydrogenase (Plasmodium falciparum (isolate CDC / Honduras)) (Q27743 whole entry, looked up): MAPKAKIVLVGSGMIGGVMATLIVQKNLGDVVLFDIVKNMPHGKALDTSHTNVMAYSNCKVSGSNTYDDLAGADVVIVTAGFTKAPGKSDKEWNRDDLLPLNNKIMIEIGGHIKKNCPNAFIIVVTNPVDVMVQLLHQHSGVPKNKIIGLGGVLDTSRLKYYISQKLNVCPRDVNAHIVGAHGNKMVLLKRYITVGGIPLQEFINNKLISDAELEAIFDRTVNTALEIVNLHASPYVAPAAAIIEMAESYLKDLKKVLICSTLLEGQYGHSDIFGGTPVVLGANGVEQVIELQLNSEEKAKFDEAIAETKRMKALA

`O=C(NC1CCN(CCN2CCc3ccccc3CC2)CC1)c1ccc(-c2ccc(C(F)(F)F)cc2)cc1`: the growth inhibition in test [1] is 43%; in test [4], 99% (active). In addition, the inhibition was 45% in test [2] and -4% in test [3]. Also, the result in test [5], in test [6], in test [7] and in test [8] was inactive.

As for `Cc1cc(N[C@@H](CC(C)C)C(=O)NCCc2ccccc2)nc(NCc2ccccc2C)n1`, the values for the growth inhibition in test [1] and in test [4] were 74% (active) and 93% (active), respectively. The inhibition in test [2] is 17%; in test [3], 0%. Further, the result in test [5], in test [6], in test [7] and in test [8] was inactive.

On to `Cn1cncc1-c1ccc2ncnc(Nc3ccc(OCc4ccccc4)cc3)c2c1`, for which the growth inhibition in test [1] was 99% (active); in test [4], 101% (active). Moreover, the inhibition was 4% in test [2] and 1% in test [3]. Also, the result in test [5], in test [6], in test [7] and in test [8] was inactive.

As for `Cc1ccc(-c2ccc(Cl)cc2Oc2cnc(N)nc2N)o1`, the growth inhibition in test [1] was 3%; in test [4], 102% (active). The inhibition in test [2] was 15%; in test [3], -2%. Moreover, the result in test [5], in test [6], in test [7] and in test [8] was inactive.

Turning to `O=C(Nc1cccc(-c2nn3ccccc3c2-c2ccnc(Nc3ccccc3)n2)c1)c1cc(F)ccc1F`, the growth inhibition in test [1] was 75% (active); in test [4], 98% (active). Moreover, the results for the inhibition in test [2] and in test [3] were 8% and 0%, respectively. Besides, the result in test [5], in test [6], in test [7] and in test [8] was inactive.

Regarding `Cc1noc(C)c1-c1cccc(CNCc2ccc(-c3cccc(-c4nc5ccccc5[nH]4)c3)cc2)c1`, the growth inhibition in test [1] was 57% (active); in test [4], 100% (active). The results for the inhibition in test [2] and in test [3] were 50% (active) and -1%, respectively. Further, the outcome in test [5], in test [6], in test [7] and in test [8] was inactive.

For `O=C(Nc1ccc(-c2csc(-c3nc4ccccc4[nH]3)c2)cc1)Nc1ccsc1`, the results for the growth inhibition in test [1] and in test [4] were 17% and 101% (active), respectively. Moreover, the inhibition was 50% (active) in test [2] and -1% in test [3]. Besides, the outcome in test [5], in test [6], in test [7] and in test [8] was inactive.

For `O=C(/C=C/c1ccccc1Cl)NC1CCC(CN2CCC(c3c[nH]c4ccncc34)CC2)CC1` (configuration not stated), the growth inhibition in test [1] and in test [4] was 100% (active) each time. Further, the inhibition in test [2] was 19%; in test [3], -2%. The result in test [5], in test [6], in test [7] and in test [8] was inactive.

Regarding `O=[N+]([O-])c1cccc(NC(=S)N2CCCN(Cc3ccc(F)cc3F)CC2)c1`, the growth inhibition is 98% (active) in test [1] and 99% (active) in test [4]. In addition, the inhibition is 5% in test [2] and -1% in test [3]. For the same compound, the outcome in test [5], in test [6], in test [7] and in test [8] was inactive.

For `O=C(NC1CCCCCC1)C1CCCN(C(=O)c2ccc(O)c(-c3ccc(Cl)c(Cl)c3)c2)C1` (configuration not stated), the growth inhibition in test [1] was 21%; in test [4], 98% (active). In addition, the inhibition in test [2] was 5%; in test [3] it was -2%. For the same compound, the outcome in test [5], in test [6], in test [7] and in test [8] was inactive.

As for `O=C(Nc1ccccc1)OCCOc1ccc(CC2SC(=O)NC2=O)cc1` (configuration not stated), the figures for the growth inhibition in test [1] and in test [4] were -6% and 100% (active), respectively. In addition, the results for the inhibition in test [2] and in test [3] were 1% and -3%, respectively. For the same compound, the outcome in test [5], in test [6], in test [7] and in test [8] was inactive.

`Cc1cccc(CN2CCCC3(CCN(Cc4ccccc4O)C3)C2)c1` (configuration not stated): the growth inhibition in test [1] is 76% (active); in test [4] it was 99% (active). The inhibition in test [2] was 14%; in test [3], -3%. The outcome in test [5], in test [6], in test [7] and in test [8] was inactive.

Regarding `Cc1cccc2[nH]c(-c3cccc(-c4ccc(C(=O)N5CCCCC5C(C)O)cc4)c3)nc12` (configuration not stated), the growth inhibition in test [1] is 91% (active); in test [4] it was 100% (active). Also, the inhibition in test [2] is 26%; in test [3] it was -2%. For the same compound, the outcome in test [5], in test [6], in test [7] and in test [8] was inactive.

Consider `CSc1ccc2ccccc2c1CNCCCCCCNCc1c(SC)ccc2ccccc12`, for which the results for the growth inhibition in test [1] and in test [4] were 74% (active) and 99% (active), respectively. In addition, the results for the inhibition in test [2] and in test [3] were 83% (active) and 3%, respectively. For the same compound, the outcome in test [5], in test [6], in test [7] and in test [8] was inactive.

Regarding `CC(Oc1ccc(Cl)cc1)C(=O)Nc1cc(C(F)(F)F)ccc1-n1cncn1` (configuration not stated), the growth inhibition in test [1] is 98% (active); in test [4] it was 99% (active). Moreover, the inhibition in test [2] was -2%; in test [3], 2%. The outcome in test [5], in test [6], in test [7] and in test [8] was inactive.

Regarding `CC(Sc1n[nH]c(-c2cccs2)n1)C(=O)c1c[nH]c2ccccc12` (configuration not stated), the figures for the growth inhibition in test [1] and in test [4] were 58% (active) and 94% (active), respectively. The inhibition in test [2] was -8%; in test [3], 6%. In addition, the outcome in test [5], in test [6], in test [7] and in test [8] was inactive.

With `Cc1cc2c(NC(=O)NC3CCN(Cc4ccc(Cl)c(Cl)c4)CC3)cccc2cn1`, the growth inhibition was 41% in test [1] and 100% (active) in test [4]. For the same compound, the inhibition is 11% in test [2] and -2% in test [3]. In addition, the result in test [5], in test [6], in test [7] and in test [8] was inactive.

For `Cc1cc(C2CCN(CCCCNC(=O)c3ccc(-c4ccc(C(F)(F)F)cc4)cc3)CC2)c(C)cc1OCC#N`, the growth inhibition in test [1] is 58% (active); in test [4], 100% (active). Further, the inhibition in test [2] is 40%; in test [3] it was 3%. Also, the result in test [5], in test [6], in test [7] and in test [8] was inactive.

Turning to `CCCC(CNCc1ccc(Cl)c(C(F)(F)F)c1)CNc1nc2ccncc2[nH]1` (configuration not stated), the growth inhibition in test [1] is 8%; in test [4], 99% (active). For the same compound, the inhibition was 26% in test [2] and -1% in test [3]. The outcome in test [5], in test [6], in test [7] and in test [8] was inactive.

Usually inhibition stands for the drop in the measured response relative to a control, in per cent.

For the origin of these results see PubChem BioAssay.
